Experimental findings from PubChem BioAssay are described below.

Test [1] is described as follows: survival rescue of mitochondrial mutant cells in low glucose, primary screen, MELAS cybrids, Rieske KO mouse fibroblasts, CellTiter-Glo (AID 1508586;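 note: z relative to plate mean and SD of compound and empty wells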). (In general: In ATP-based viability assays light output follows the ATP content of the culture.)
Test [2] in a line: phospholipid biosynthesis inhibitors in animal cells, primary screen, cell-based, LOPAC library, screen 4 (AID 1347384; call rule not given here). Particulars: phospholipid biosynthesis inhibition screen, at 10 µM.
Test [3] has as its target NAD(+) hydrolase SARM1 (Homo sapiens) (UniProt Q6SZW1). The experiment in a line: SARM1 TIR NADase inhibitors, cell lysate, NAD-Glo luminescence (AID 1508614;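 active = compound whose remaining NAD level is above about 45 nM, limit read from the data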;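 note: higher remaining NAD means stronger inhibition of SARM1 NADase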). The following applies: SAM-TIR HEK293T lysate NADase, at 1 µM, stronger effect = higher value.
The target in test [4] is Mitogen-activated protein kinase 7 (Homo sapiens) (UniProt Q13164). The experiment in a line: ERK5 transactivation activators in reporter cells, primary screen, cell-based, HTS (AID 1508626;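 active = luciferase signal above three times the same-plate solvent-only control wells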;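 note: luciferase driven by Gal4-ERK5 fusion binding five Gal4 sites before minimal TATA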). Particulars: HeLa Gal4-ERK5 transactivation, 18 h, at 5 µM, stronger effect = higher value.
Chain of Mitogen-activated protein kinase 7 (Homo sapiens) (Q13164 whole entry, looked up, the tested form may be a part): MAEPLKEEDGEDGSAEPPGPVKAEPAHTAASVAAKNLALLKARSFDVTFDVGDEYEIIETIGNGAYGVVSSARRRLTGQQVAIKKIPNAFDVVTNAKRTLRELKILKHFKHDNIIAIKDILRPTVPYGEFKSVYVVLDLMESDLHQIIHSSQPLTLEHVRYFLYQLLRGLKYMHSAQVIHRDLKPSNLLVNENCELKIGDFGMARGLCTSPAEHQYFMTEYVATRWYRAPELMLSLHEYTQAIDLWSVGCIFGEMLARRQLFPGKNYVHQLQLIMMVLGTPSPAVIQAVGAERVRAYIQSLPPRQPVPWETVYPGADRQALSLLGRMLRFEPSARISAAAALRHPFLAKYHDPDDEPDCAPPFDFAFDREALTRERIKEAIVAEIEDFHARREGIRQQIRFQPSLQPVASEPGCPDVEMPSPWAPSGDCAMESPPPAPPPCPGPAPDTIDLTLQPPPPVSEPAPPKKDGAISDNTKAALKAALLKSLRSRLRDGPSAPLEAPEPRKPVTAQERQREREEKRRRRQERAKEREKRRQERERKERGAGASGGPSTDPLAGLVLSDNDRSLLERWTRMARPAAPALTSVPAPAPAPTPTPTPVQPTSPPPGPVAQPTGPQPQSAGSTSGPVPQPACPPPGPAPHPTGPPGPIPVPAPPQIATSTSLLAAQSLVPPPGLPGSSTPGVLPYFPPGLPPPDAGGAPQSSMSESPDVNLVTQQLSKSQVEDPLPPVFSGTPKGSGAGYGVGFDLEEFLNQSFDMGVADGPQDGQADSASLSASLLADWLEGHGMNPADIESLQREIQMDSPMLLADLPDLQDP
Test [5] is described as follows: viability rescue of complex I mutant cybrids, primary screen, cell-based, galactose medium, ATP luminescence (AID 1645843;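 active = z-score of at least 1.8 in each of two replicates, scored against plate mean and spread of sample wells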;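 note: positive z means more ATP and so rescue of galactose-driven cybrid death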). Particulars: complex I mutant cybrid cells, 72 h, stronger effect = higher value.
Where [6] appears, read: MELAS cybrid survival, CellTiter-Glo 48 h, stronger effect = higher value.
Setting [7] is: Rieske KO mouse fibroblast survival, CellTiter-Glo 72 h.

Structures are written as SMILES. “And” between values parts separate entries of the source, which are not always exact repeats. Identical values can stand only once. The source made the active and inactive calls.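 Rule for the calls, unless noted: active = mean z-score across replicates of 1.96 or higher in either the MELAS or the Rieske mutant cell line; inactive = the rest.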

Chain of NAD(+) hydrolase SARM1 (Homo sapiens) (Q6SZW1 whole entry, looked up, the tested form may be a part): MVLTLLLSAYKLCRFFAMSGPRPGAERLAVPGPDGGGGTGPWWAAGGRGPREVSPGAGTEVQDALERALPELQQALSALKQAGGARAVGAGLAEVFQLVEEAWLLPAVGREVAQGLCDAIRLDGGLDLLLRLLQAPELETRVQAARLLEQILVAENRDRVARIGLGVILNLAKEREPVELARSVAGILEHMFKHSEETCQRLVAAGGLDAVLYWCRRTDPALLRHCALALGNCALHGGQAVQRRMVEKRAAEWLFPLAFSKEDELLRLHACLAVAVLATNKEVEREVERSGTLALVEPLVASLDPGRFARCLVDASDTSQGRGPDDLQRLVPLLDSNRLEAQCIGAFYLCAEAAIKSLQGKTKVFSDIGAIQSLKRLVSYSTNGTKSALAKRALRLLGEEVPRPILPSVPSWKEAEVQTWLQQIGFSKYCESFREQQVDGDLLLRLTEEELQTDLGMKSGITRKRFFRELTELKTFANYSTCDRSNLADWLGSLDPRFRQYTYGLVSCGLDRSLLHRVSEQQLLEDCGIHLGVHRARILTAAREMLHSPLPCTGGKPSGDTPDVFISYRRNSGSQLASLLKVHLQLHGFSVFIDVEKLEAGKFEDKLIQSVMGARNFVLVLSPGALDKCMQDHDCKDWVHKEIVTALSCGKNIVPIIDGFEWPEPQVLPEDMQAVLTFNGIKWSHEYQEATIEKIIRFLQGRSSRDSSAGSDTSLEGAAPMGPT

As to `O=C1c2cccc3c2[C@H](CCC3)CN1[C@@H]1CN2CCC1CC2`, the values for the z-score in test [1] (setting [6]) and in test [1] (setting [7]) were 0.942 (inactive) and 0.737, respectively.

As for `CCCCNc1ccc(C(=O)OCCN(C)C)cc1`, in test [2], the outcome was inactive. The z-score was -0.338 (inactive) and -0.454 (inactive) in test [1] (setting [6]); -0.0172 and -0.0428 in test [1] (setting [7]); -0.23 (inactive) in test [5]. Moreover, the remaining NAD in test [3] is 10 nM (inactive). For the same compound, the luciferase signal in test [4] is 76 AU (inactive).

As to `COc1ccc(CCN2CCC(Nc3nc4ccccc4n3Cc3ccc(F)cc3)CC2)cc1`, the z-score was -0.668 (inactive) and -0.11 (inactive) in test [1] (setting [6]); -1.26 and 1.21 in test [1] (setting [7]); -0.615 (inactive) and -2.45 (inactive) in test [5]. In addition, in test [3], the remaining NAD was 10 nM (inactive). Also, in test [4], the luciferase signal was 84 AU (inactive).

On to `O=C1[C@H]2CCCC[C@H]2C(=O)N1CCCCN1CCN(c2nsc3ccccc23)CC1`, for which the z-score in test [1] (setting [6]) was 1.02 (inactive); in test [1] (setting [7]) it was 0.693.

Regarding `CC(N)C(=O)OC(C)(C)Cc1ccc(Cl)cc1` (centres undefined), the call in test [2] was inactive. Besides, in test [3], the remaining NAD is 10 nM (inactive). Moreover, the luciferase signal in test [4] is 92 AU (inactive).

On to `Cc1scc2c1N(C(=O)CN1CCN(C)CC1)c1ccccc1NC2=O`, for which the call in test [2] was inactive. Also, the z-score in test [1] (setting [6]) was 0.644 (inactive) and 0.966 (inactive); in test [1] (setting [7]), 0.467 and 0.592; in test [5], 0.33 (inactive) and 0.02 (inactive) and 0.68 (inactive). Further, the remaining NAD in test [3] was 10 nM (inactive).

On to `Nc1c(Br)cc(Br)cc1CNC1CCC(O)CC1` (centres undefined), for which the z-score in test [1] (setting [6]) was -0.0247 (inactive) and 0.738 (inactive) and 0.116 (inactive); in test [1] (setting [7]) it was -0.062 and -0.225 and -0.64; in test [5], -0.32 (inactive) and 0.295 (inactive). In test [3], the remaining NAD is 10 nM (inactive). The luciferase signal in test [4] is 84 AU (inactive).

Take `Clc1ccccc1C(c1ccccc1)(c1ccccc1)n1ccnc1`: the result in test [2] was inactive. For the same compound, the z-score in test [1] (setting [6]) was -0.333 (inactive) and -0.755 (inactive); in test [1] (setting [7]) it was 0.273 and 0.133; in test [5] it was -1.52 (inactive) and -1.44 (inactive). Also, the remaining NAD in test [3] was 10 nM (inactive). For the same compound, the luciferase signal in test [4] is 72 AU (inactive).

Turning to `CN(C)C(=O)Oc1cccc([N+](C)(C)C)c1`, the result in test [2] was inactive. Also, the z-score was 0.498 (inactive) and -0.72 (inactive) in test [1] (setting [6]); 0.395 and -0.634 in test [1] (setting [7]); 0.53 (inactive) and 0.21 (inactive) in test [5]. For the same compound, the remaining NAD in test [3] was 10 nM (inactive). For the same compound, in test [4], the luciferase signal was 48 AU (inactive).

Turning to `Clc1ccc2c(c1)CCc1cccnc1C2=C1CCNCC1`, the z-score is -0.116 (inactive) and -0.424 (inactive) and -0.172 (inactive) in test [1] (setting [6]); -0.231 and 0.543 and -0.35 in test [1] (setting [7]); -1.23 (inactive) and -1.54 (inactive) in test [5]. Also, the remaining NAD in test [3] is 10 nM (inactive). The luciferase signal in test [4] is 32 AU (inactive) and 40 AU (inactive).

For `O=C(CCNNC(=O)c1ccncc1)NCc1ccccc1`, the compound was called inactive in test [2]. In addition, the z-score in test [1] (setting [6]) was -0.952 (inactive) and 0.716 (inactive); in test [1] (setting [7]), -0.171 and 0.697; in test [5], 0.035 (inactive) and 0.205 (inactive) and 0.305 (inactive). In test [3], the remaining NAD is 10 nM (inactive). Further, the luciferase signal in test [4] was 76 AU (inactive).

`COC(=O)C1=C(C)NC(C)=C(C(=O)O[C@@H]2CCCN(Cc3ccccc3)C2)[C@@H]1c1cccc([N+](=O)[O-])c1`: the z-score in test [1] (setting [6]) is 0.772 (inactive); in test [1] (setting [7]), 0.352.

Turning to `COc1ccc(CN(CCN(C)C)c2ccccn2)cc1`, the result in test [2] was inactive. Further, the z-score in test [1] (setting [6]) was 0.327 (inactive) and -0.721 (inactive); in test [1] (setting [7]), 0.0359 and 0.287; in test [5] it was -0.145 (inactive) and 0.84 (inactive) and 0.65 (inactive). For the same compound, the remaining NAD in test [3] is 18 nM (inactive). For the same compound, the luciferase signal in test [4] was 88 AU (inactive).

Turning to `CC(=O)O[C@]1(C(C)=O)CC[C@H]2[C@@H]3C=C(Cl)C4=CC(=O)CC[C@]4(C)[C@H]3CC[C@@]21C`, the z-score in test [1] (setting [6]) is -0.83 (inactive); in test [1] (setting [7]), 0.517. Further, in test [3], the remaining NAD is 10 nM (inactive). The luciferase signal in test [4] was 76 AU (inactive).

`CCOC(=O)C1=C(C)NC(C)=C(C(=O)OC)C1c1cccc(Cl)c1Cl` (centres undefined): the compound was called inactive in test [2]. In addition, the z-score in test [1] (setting [6]) is -0.244 (inactive) and -0.163 (inactive) and -0.233 (inactive); in test [1] (setting [7]), -0.0889 and -0.113 and 0.553; in test [5] it was -1.02 (inactive) and -1.48 (inactive) and 1.76 (inactive). For the same compound, in test [3], the remaining NAD was 10 nM (inactive).

Consider `CNCC(O)c1ccc(O)c(O)c1` (centres undefined), for which the compound was called inactive in test [2]. The z-score in test [5] was -1.02 (inactive) and -0.655 (inactive).

As to `Cc1cccc(C)c1OCC(C)N` (centres undefined), in test [2], the result was inactive. For the same compound, the z-score was -0.0413 (inactive) and -0.119 (inactive) in test [1] (setting [6]); -0.286 and -0.0916 in test [1] (setting [7]); -0.045 (inactive) and 0.78 (inactive) and -0.055 (inactive) in test [5]. Further, the remaining NAD in test [3] is 10 nM (inactive). For the same compound, the luciferase signal in test [4] was 52 AU (inactive).

With `O=C1NCC2(CCN(CCc3ccccc3)CC2)O1`, in test [2], the call was inactive. The z-score was -0.249 (inactive) and 0.534 (inactive) in test [1] (setting [6]); -0.174 and -0.0853 in test [1] (setting [7]); 0.155 (inactive) in test [5]. In addition, the remaining NAD in test [3] was 10 nM (inactive). Also, the luciferase signal in test [4] was 52 AU (inactive).

On to `CN1CCN(C2=Nc3ccccc3Oc3ccc(Cl)cc32)CC1`, for which the call in test [2] was inactive. Also, the z-score in test [1] (setting [6]) is -0.155 (inactive) and 0.0915 (inactive); in test [1] (setting [7]) it was -0.224 and 0.0483; in test [5], -0.48 (inactive) and -0.015 (inactive). Moreover, the remaining NAD in test [3] was 10 nM (inactive). In addition, in test [4], the luciferase signal was 132 AU (inactive).

As to `c1ccc(CN(CC2=NCCN2)c2ccccc2)cc1`, the z-score in test [1] (setting [6]) was 0.519 (inactive) and -0.255 (inactive) and -0.229 (inactive); in test [1] (setting [7]), -0.208 and -0.144 and -0.113; in test [5] it was -0.39 (inactive) and 0.065 (inactive). In test [3], the remaining NAD was 10 nM (inactive). Also, the luciferase signal in test [4] was 112 AU (inactive).

Consider `COc1cc(C(=O)OCCCN2CCCN(CCCOC(=O)c3cc(OC)c(OC)c(OC)c3)CC2)cc(OC)c1OC`, for which, in test [2], the compound was called inactive. Further, the z-score was 0.925 (inactive) and 0.274 (inactive) in test [1] (setting [6]); 0.203 and 0.937 in test [1] (setting [7]); -0.89 (inactive) and 0.995 (inactive) and -0.26 (inactive) in test [5]. Besides, the remaining NAD in test [3] was 10 nM (inactive).

As for `CCN(CC)CCNC(=O)c1cc(Cl)c(N)cc1OC`, the compound was called inactive in test [2]. In addition, the z-score is -1.13 (inactive) and 0.206 (inactive) and 0.37 (inactive) in test [1] (setting [6]); -0.268 and 0.0241 and 0.87 in test [1] (setting [7]); -0.285 (inactive) and 0.055 (inactive) and 0.595 (inactive) in test [5]. In addition, the remaining NAD in test [3] was 10 nM (inactive). Besides, the luciferase signal in test [4] is 100 AU (inactive).
